In PubChem BioAssay:
Calls of active or inactive are those of the source.

Key:
Albumin (Bos taurus) = Albumin (Bos taurus) (UniProt P02769); assay: bovine serum albumin binders on microarray, profiling panel, artefact control for SMM control protein annotation, biochemical, small-molecule microarray, Alexa647 label, 635/667 nm fluorescence (AID 1118); conditions: BSA-A647 binding, fluorescence 635 nm, higher = more signal;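 further: score merges 667 nm emission intensity and signal-to-noise per printed compound spot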
Sequence of Albumin (Bos taurus) (P02769 whole entry, looked up): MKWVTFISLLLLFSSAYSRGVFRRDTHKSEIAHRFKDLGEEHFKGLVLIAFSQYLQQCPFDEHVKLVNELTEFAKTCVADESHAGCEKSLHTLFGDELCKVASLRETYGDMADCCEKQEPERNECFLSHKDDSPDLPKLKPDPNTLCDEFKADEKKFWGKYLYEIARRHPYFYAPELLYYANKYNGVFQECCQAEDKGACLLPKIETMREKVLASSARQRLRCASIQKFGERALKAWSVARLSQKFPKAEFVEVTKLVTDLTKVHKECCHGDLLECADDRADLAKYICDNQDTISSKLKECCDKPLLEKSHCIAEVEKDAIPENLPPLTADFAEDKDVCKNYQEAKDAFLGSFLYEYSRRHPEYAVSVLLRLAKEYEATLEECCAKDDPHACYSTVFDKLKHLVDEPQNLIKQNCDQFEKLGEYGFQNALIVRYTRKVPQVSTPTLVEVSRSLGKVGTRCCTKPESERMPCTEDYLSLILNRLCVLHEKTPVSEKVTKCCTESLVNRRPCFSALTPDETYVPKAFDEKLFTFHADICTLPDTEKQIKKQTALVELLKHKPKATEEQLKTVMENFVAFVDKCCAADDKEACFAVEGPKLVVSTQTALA

[1] = small-molecule microarray binders of probe aXIP, primary screen, biochemical, NeuroSMM set, 635/667 nm fluorescence (AID 1119); conditions: higher = more signal, called active from +8 up or from −8 down;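 further: probe is the protein aXip251-270 applied at 1 µg/mL to compound-printed slides; binding of probe to printed compounds measured as 667 nm fluorescence plus signal to noise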
[2] = small-molecule binders of probe aNOTCH3, primary screen, biochemical, small-molecule microarray, 635/667 nm fluorescence (AID 1120); conditions: higher = more signal;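 further: probe is a biotin-tagged antibody raised against NOTCH3 rather than NOTCH3 protein; score merges spot fluorescence near 667 nm with spot signal to noise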
[3] = small-molecule binders of probe aNOTCH2, primary screen, biochemical, small-molecule microarray, 635/667 nm fluorescence (AID 1121); conditions: higher = more signal;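 further: score merges feature fluorescence read at 667 nm with its signal to noise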
[4] = target: Carbonic anhydrase 2 (Homo sapiens) (UniProt P00918); assay: CAII small-molecule binders, profiling panel, biochemical, small-molecule microarray, Alexa647-labelled CAII (AID 1122); conditions: CAII-A647 binding fluorescence, higher = more signal
[5] = COS7 lysate on small-molecule microarray, probe aHis, 635 nm (AID 1123); conditions: COS7 cell lysate, fluorescence, higher = more signal;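 further: z-score combines 667nm fluorescence intensity with signal-to-noise per printed compound spot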
[6] = compound binding in COS7 lysate, probe aLAP1, primary screen, cell lysate, small-molecule microarray (AID 1124); conditions: probe aLAP1, fluorescence, higher = more signal;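 further: lysate comes from COS7 cells expressing LAP1 and is applied at 0.3 µg/mL; score merges spot fluorescence near 667 nm with signal-to-noise over triplicate slides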
Sam68 (KHDRBS1) = assay: Sam68 small-molecule binders, primary screen, biochemical, small-molecule microarray, 635 nm fluorescence (AID 1125); conditions: small-molecule microarray binding, higher = more signal;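 further: score merges 667 nm channel intensity with signal to noise over triplicate slides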
[7] = system: Chordin-like protein 2 (CHRDL2); assay: CHRDL2 small-molecule binders, primary screen, biochemical, small-molecule microarray, 635 nm fluorescence (AID 1126); conditions: small-molecule microarray binding, fluorescence 635 nm; higher = more signal;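 further: printed compound slides probed with Chrdl2 protein at 4 µg/mL for 1 h at 4 C; score merges 667 nm emission intensity with signal to noise over three replicate slides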
[8] = target: Concanavalin-A (Canavalia ensiformis) (UniProt P02866); assay: ConA small-molecule binders, primary screen, artefact control for SMM control protein annotation, biochemical, small-molecule microarray, Alexa647 label, 635 nm (AID 1127); conditions: ConA-A647 binding fluorescence, higher = more signal;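 further: z combines 667 nm emission intensity with signal-to-noise across three replicate slides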
Sequence of Concanavalin-A (Canavalia ensiformis) (P02866 whole entry, looked up): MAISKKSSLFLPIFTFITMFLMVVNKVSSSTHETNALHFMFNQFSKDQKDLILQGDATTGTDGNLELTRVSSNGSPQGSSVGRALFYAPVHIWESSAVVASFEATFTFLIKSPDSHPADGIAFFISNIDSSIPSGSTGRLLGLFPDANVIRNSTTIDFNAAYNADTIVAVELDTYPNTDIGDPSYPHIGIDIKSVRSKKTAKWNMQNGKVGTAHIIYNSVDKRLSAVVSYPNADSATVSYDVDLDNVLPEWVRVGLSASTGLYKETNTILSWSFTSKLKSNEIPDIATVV

[9] = anti-His antibody binders, primary screen, artefact control for SMM control protein annotation, biochemical, small-molecule microarray, 635 nm fluorescence (AID 1128); conditions: anti-His Alexa647 antibody binding, higher = more signal;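 further: score merges feature fluorescence with signal-to-noise for each printed compound spot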
[10] = system: Human papillomavirus type 1a E7 protein (residues 1-88); assay: HPV1a E7 small-molecule binders, primary screen, biochemical, small-molecule microarray, residues 1-88, 635 nm (AID 1129); conditions: small-molecule microarray binding, fluorescence 635 nm; higher = more signal
[11] = target: Focal adhesion kinase 1 (Homo sapiens) (UniProt Q05397); assay: small-molecule microarray binders of FAK, primary screen, biochemical, 635/667 nm fluorescence, BSA, DTT (AID 1130); conditions: PTK2 binding, 635 nm fluorescence, higher = more signal;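 further: composite of spot emission at 667 nm and signal to noise over triplicate slides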
Sequence of Focal adhesion kinase 1 (Homo sapiens) (Q05397 whole entry, looked up): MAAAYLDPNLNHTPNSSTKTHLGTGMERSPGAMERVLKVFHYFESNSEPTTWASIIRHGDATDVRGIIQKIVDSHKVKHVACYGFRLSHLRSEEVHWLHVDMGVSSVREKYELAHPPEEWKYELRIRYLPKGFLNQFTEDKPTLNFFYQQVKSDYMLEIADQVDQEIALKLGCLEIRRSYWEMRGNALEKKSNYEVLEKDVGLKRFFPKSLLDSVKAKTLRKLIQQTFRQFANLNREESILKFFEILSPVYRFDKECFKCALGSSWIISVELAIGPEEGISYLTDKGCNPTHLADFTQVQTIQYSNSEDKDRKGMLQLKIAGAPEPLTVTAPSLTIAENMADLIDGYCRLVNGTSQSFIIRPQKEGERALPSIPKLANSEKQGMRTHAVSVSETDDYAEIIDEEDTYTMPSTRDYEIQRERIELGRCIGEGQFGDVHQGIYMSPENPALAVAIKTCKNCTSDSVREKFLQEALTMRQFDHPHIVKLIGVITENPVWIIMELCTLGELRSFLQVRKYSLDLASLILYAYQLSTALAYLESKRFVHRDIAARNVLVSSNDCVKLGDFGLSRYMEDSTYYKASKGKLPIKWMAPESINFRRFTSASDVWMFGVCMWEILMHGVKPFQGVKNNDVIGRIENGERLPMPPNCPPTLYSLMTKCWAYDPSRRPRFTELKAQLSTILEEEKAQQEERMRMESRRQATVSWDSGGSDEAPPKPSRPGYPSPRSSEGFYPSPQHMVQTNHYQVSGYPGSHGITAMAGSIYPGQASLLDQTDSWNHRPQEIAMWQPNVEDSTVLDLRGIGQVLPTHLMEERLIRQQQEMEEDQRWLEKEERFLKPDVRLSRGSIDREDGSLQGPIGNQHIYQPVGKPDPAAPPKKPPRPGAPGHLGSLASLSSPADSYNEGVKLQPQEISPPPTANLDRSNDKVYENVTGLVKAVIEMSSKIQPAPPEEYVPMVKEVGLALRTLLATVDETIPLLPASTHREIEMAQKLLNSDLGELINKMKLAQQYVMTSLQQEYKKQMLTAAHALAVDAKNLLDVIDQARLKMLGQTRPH

[12] = system: Fibrinogen (Alexa647-labelled); assay: fibrinogen binders on compound microarrays, profiling panel, artefact control for SMM control-protein annotation, biochemical, small-molecule microarray, 635/667 nm fluorescence (AID 1131); conditions: fibrinogen-A647 binding fluorescence, higher = more signal;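 further: z-score merges 667 nm fluorescence with per-spot signal-to-noise over triplicate slides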
[13] = target: Follistatin (Homo sapiens) (UniProt P19883); assay: follistatin binders on small-molecule microarrays, primary screen, biochemical, small-molecule microarray, 635/667 nm fluorescence (AID 1132); conditions: FST binding, 635 nm fluorescence, higher = more signal
Sequence of Follistatin (Homo sapiens) (P19883 whole entry, looked up): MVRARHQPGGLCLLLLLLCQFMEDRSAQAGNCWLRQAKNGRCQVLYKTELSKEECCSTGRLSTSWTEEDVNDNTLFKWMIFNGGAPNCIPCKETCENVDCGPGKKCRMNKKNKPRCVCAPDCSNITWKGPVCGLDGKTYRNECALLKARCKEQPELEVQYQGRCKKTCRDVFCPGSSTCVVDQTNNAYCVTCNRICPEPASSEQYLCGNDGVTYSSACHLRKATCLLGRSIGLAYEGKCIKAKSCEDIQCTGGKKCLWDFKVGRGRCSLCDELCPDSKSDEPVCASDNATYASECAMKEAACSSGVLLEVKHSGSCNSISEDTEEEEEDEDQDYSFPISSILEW

[14] = target: Fibroblast growth factor 2 (Homo sapiens) (UniProt P09038); assay: FGF2 binders on small-molecule microarrays, primary screen, biochemical, small-molecule microarray, 635/667 nm fluorescence (AID 1133); conditions: small-molecule microarray binding, FGF2, fluorescence 635/667; higher = more signal
Sequence of Fibroblast growth factor 2 (Homo sapiens) (P09038 whole entry, looked up): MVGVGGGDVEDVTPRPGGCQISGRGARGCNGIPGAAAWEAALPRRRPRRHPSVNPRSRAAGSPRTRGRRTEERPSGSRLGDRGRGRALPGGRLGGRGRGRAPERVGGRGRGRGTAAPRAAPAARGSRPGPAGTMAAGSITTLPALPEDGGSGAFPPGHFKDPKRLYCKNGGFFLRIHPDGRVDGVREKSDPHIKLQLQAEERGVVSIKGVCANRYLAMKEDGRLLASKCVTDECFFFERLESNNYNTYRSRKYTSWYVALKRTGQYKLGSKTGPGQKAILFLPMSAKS

[15] = mitochondrial membrane potential change in A549 cells, profiling panel, cell-based, JC-1 fluorescence, basal, 24 h, 100 nL (AID 1138); conditions: higher = more signal;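 further: A549 lung adenocarcinoma cells under basal conditions with no added stimulus; test concentration not given here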
Lefty1 = Lefty1 binders on small-molecule microarrays, primary screen, biochemical, small-molecule microarray, 635/667 nm fluorescence (AID 1139); conditions: small-molecule microarray binding, fluorescence 635/667; higher = more signal
[16] = system: wheat germ agglutinin (Triticum aestivum), Alexa647-labelled; assay: wheat germ agglutinin binders on compound microarrays, profiling panel, artefact control for SMM control-protein annotation, biochemical, small-molecule microarray, 635/667 nm fluorescence (AID 1140); conditions: WGA-A647 binding, 635 nm fluorescence, higher = more signal;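 further: score merges 667 nm feature emission with signal to noise over triplicate slides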
[17] = target: Luciferin 4-monooxygenase (Photinus pyralis) (UniProt P08659); assay: firefly luciferase enzyme inhibitors, primary screen, biochemical, luminescence, purified enzyme, 2006 set (AID 1141); conditions: SteadyGlo luminescence, 30 min, higher = more signal, called active from +8 up or from −8 down;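 further: cell-free assay with purified firefly luciferase at 100 ng per well in PBS; test concentration not given here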
Sequence of Luciferin 4-monooxygenase (Photinus pyralis) (P08659 whole entry, looked up): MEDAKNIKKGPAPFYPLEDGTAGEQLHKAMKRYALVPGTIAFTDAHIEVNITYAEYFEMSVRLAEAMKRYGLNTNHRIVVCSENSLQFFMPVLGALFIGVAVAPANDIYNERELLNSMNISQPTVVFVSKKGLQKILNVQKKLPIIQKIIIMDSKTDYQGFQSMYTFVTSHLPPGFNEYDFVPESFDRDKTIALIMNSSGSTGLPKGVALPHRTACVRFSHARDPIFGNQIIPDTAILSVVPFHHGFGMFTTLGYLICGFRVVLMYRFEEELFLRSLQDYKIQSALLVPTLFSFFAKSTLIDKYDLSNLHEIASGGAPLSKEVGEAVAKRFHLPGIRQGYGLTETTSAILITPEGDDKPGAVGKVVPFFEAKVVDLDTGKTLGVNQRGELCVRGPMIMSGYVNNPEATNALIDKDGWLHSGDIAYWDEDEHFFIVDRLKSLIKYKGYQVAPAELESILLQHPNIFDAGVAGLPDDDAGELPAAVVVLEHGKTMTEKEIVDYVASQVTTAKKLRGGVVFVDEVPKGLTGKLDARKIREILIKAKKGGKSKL

| SMILES | composite z-score (Albumin (Bos taurus)) | composite Z-score [1] | composite z-score [2] | composite z-score [3] | composite z-score [4] | composite z-score [5] | composite z-score [6] | composite z-score (Sam68 (KHDRBS1)) | composite z-score [7] | composite z-score [8] | composite z-score [9] | composite z-score [10] | composite z-score [11] | composite z-score [12] | composite z-score [13] | composite z-score [14] | z-score [15] | composite z-score (Lefty1) | composite z-score [16] | z-score [17] |
| --- | --- | --- | --- | --- | --- | --- | --- | --- | --- | --- | --- | --- | --- | --- | --- | --- | --- | --- | --- | --- |
| C#CCCCON=C1C[C@@H](O)[C@@H](O)[C@@H]2[C@@H]3C(=O)N(c4cccc(Oc5ccccc5)c4)C(=O)[C@@H]3CC[C@H]12 | -0.302 | 1.27 (inactive) | -0.373 | -0.14 | 0.709 | 0.0922 | 0.762 | -0.582 | -0.771 | -0.387 | 0.247 | -0.936 | -0.427 | -1.13 | -0.446 | -0.455 | 0.8 | -0.275 | 0.272 | 0.134 (inactive) |
| C[C@@H](c1ccccc1)N1C(=O)[C@H]2[C@H]3[C@H](O)[C@H](O)CC(=NO[C@@H]4O[C@H](CO)[C@@H](O)[C@H](O)[C@H]4O)[C@H]3CC[C@H]2C1=O | 0.0673 | -0.154 (inactive) | 0.0259 | 0.012 | -0.0193 | 0.0007 | 0.554 | 0.648 | 0.373 | 0.44 | 0.746 | 0.76 | -0.0492 | 0.318 | 0.656 | 0.444 | 0.296 | 0.554 | 0.0795 | 0.491 (inactive) |
| CCOC(=O)[C@H](CC(C)C)NC(=O)CCC1CC(OC(=O)NCCc2ccc(F)cc2)CC2(CCCC(COC(=O)NCCC(C)C)O2)O1 (stereo not given in full) | 0.281 | -0.375 (inactive) | 0.128 | -0.177 | 0.269 | 0.596 | -0.14 | -0.163 | 0.301 | 0.816 | 1.79 | 0.0471 | 0.459 | 0.818 | 0.601 | 0.0263 | 0.427 | 0.304 | 0.421 | 0.403 (inactive) |
| CCOC(=O)[C@H](Cc1ccccc1)NC(=O)CCC1CC(OC(=O)NCc2cccc3ccccc23)CC2(CCCC(COC(=O)NCc3cccc(C(F)(F)F)c3)O2)O1 (stereo not given in full) | 0.331 | 0.0898 (inactive) | -0.124 | -0.14 | 0.138 | 0.345 | 0.131 | 0.462 | -0.0424 | 0.187 | 0.419 | 0.565 | 0.219 | 0.193 | -0.0637 | 0.0858 | 1.94 | 0.0217 | 0.0961 | -0.114 (inactive) |
| CC(=O)OC[C@H]1OC(ON=CC[C@@H]2C=C[C@H](OC(C)=O)[C@@H](COC(C)=O)O2)[C@H](OC(C)=O)[C@@H](OC(C)=O)[C@@H]1OC(C)=O (stereo not given in full) | 0.0478 | 0.359 (inactive) | 0.144 | -0.14 | -0.451 | -0.011 | 0.31 | 1.14 | -0.794 | 0.215 | 2.8 | 0.268 | 0.282 | 0.106 | -0.494 | 0.0994 | -0.99 | -0.101 | -0.223 | 1.11 (inactive) |
| CO[C@@H]1COC(=O)CC=C[C@@H](C)[C@@H]2C=C[C@H](O)[C@@H](COC(=O)CC=C[C@H]1C)O2 | -0.806 | 0.718 (inactive) | -0.124 | -0.166 | -0.257 | -1.01 | 0.146 | 0.141 | 1.14 | -0.629 | -0.143 | -1.07 | -0.649 | -0.616 | 1.45 | 1.3 | 1.81 | 1.66 | -0.448 | -1.35 (inactive) |
| O=C1C[C@@H](O)[C@@H](O)[C@@H]2[C@@H]3C(=O)N(Cc4ccc5c(c4)OCO5)C(=O)[C@@H]3CC[C@H]12 | 0.272 | 0.0723 (inactive) | -0.16 | -0.186 | -0.126 | -0.254 | -0.225 | 0.416 | 0.356 | 0.717 | 0.324 | 0.923 | 0.381 | 0.735 | 0.243 | 0.19 | 0.733 | 0.428 | -0.203 | -0.56 (inactive) |
| COC(=O)CC=C[C@H](C)[C@@H](OCc1cccc(Br)c1)[C@@H](C)[C@H](OC)C1CCCCC1 | -1.15 | 0.143 (inactive) | -0.0914 | -0.124 | 0.0679 | -0.504 | -0.0998 | -0.446 | 0.652 | -1.23 | 0.0864 | -1.06 | -0.484 | -1.74 | 0.22 | -0.0877 | 1.74 | 0.525 | 0.325 | -3.27 (inactive) |
| CCCNC(=O)OC[C@H]1O[C@H](CCON=C(C)CCN2CCCc3nc(C)c(C)cc32)C=C[C@@H]1Oc1ccc(OC)cc1 | 0.727 | 0.475 (inactive) | 0.0894 | -0.0846 | 0.147 | 1.21 | 0.0156 | 1.29 | 0.0783 | 0.925 | 1.4 | 1.09 | 0.664 | 0.808 | 0.585 | 0.499 | 1.85 | 0.252 | 0.625 | 0.326 (inactive) |
| C#CCCCON=C1C[C@@H](O)[C@@H](O)[C@@H]2[C@@H]3C(=O)N(c4ccc(F)cc4F)C(=O)[C@@H]3CC[C@@H]12 | 0.373 | -0.302 (inactive) | -0.113 | -0.0569 | -0.15 | -0.366 | 0.202 | 0.428 | 0.217 | 0.505 | -0.0071 | 0.111 | 0.131 | 0.265 | 0.141 | 0.474 | -0.633 | 0.322 | 0.238 | 1.04 (inactive) |
| COC(=O)[C@@H]1CC[C@H](C)[C@@H](c2ccc(C)cc2)N1C(=O)c1ccc(C=NOCC[C@@H]2C=C[C@H](OC(C)=O)[C@@H](COC(C)=O)O2)cc1 | -0.129 | -0.2 (inactive) | 0.088 | -0.1 | -0.0127 | 0.148 | -0.552 | 0.926 | 0.772 | 0.658 | 2.68 | 0.895 | -0.125 | 0.316 | 0.47 | 0.614 | -0.512 | 0.605 | 0.175 | 0.963 (inactive) |
